# Results reported in PubChem BioAssay (NCATS).
# Records with an inconclusive call do not appear. Where a call stands in place of a potency, no number is given. A number with no mark means an inactive call. Calls of active or inactive are those of the source. Calls come from the whole dose curve.
# Test: Cytotoxicity counterscreen for inhibitors of SARS-CoV-2 cell entry (AID 1645845); note: nearly all actives have a fitted effect of over 50% in size
# Details: cell viability (SARS-CoV-2 entry assay cells); series mostly up to 57.1 µM; activity change, negative = cytotoxicity: at the top concentration
# Outline: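 HEK293-ACE2 cells (Expi293F stably expressing human ACE2) seeded overnight, then compound for 1 h plus 48 h at 37C. Viability as ATP content by luminescence; normalized to wells with cells and media-only wells.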
# Potency is the fitted concentration of half-maximal effect.
SMILES,outcome,Potency,"activity change, negative = cytotoxicity"
COC(=O)c1ccc2c(C(=Nc3ccc(N(C)C(=O)CN4CCN(C)CC4)cc3)c3ccccc3)c(O)[nH]c2c1,inactive,,
CN(C)CC/C=C1/c2ccccc2COc2ccc(CC(=O)O)cc21,,inactive,
CCC(=O)O[C@@H]1C=C2CCC3C(CCC4(C)C3CC[C@@H]4OC(=O)CC)C2CC1 (stereo partly drawn),,,4.72%
C[C@@H]1CN(c2c(F)c(N)c3c(=O)c(C(=O)O)cn(C4CC4)c3c2F)C[C@H](C)N1,,inactive,
C[N+](C)(C)CC(=O)O,,inactive,
N[C@H]1C(O)O[C@H](CO)[C@@H](O)[C@@H]1O (stereo partly drawn),inactive,,
CC[C@@H](C(N)=O)N1CCCC1=O,inactive,,
O=C1NS(=O)(=O)c2ccccc21,,,-10.8%
NC1=NC(=O)N2CC12 (stereo not drawn),inactive [at 114 µM],,
COc1ncnc(NS(=O)(=O)c2ccc(N)cc2)c1OC,,inactive,
COc1c(Cl)cc2c([nH]c3cnccc32)c1NC(=O)c1cccnc1C,,,-5.81%
CC(C[N+](C)(C)C)OC(N)=O (stereo not drawn),,inactive,
CN(C)[C@@H]1C(=O)C(C(N)=O)=C(O)[C@@]2(O)C(=O)C3=C(O)c4c(O)cccc4[C@@](C)(O)[C@H]3[C@H](O)[C@@H]12,,inactive,
CC(=O)NC(C)c1ccc(Oc2ccc(OC(C)C)cc2)cc1 (stereo not drawn),,,1.42% [at 114 µM]
CCOc1cc(C(=O)Nc2ccc(Cl)c(-c3nc4ccccc4[nH]3)c2)cc(OCC)c1OCC,inactive,,
c1ccc(C2(c3ccccc3)CC2C2=NCCN2)cc1 (stereo not drawn),inactive,,
O=C1C(Cl)=C(NCCN2CCOCC2)C(=O)c2ncccc21,,28.2 µM (active),
CCOC(=O)C(C)Oc1cccc2c(=O)n(CC(=O)Nc3ccc4c(c3)OCCO4)ccc12 (stereo not drawn),inactive,,
CCc1c(C(=O)C(N)=O)c2c(OCC(=O)O)cccc2n1Cc1ccccc1,inactive,,

SMILES,outcome,Potency,"activity change, negative = cytotoxicity"
NCCCC(N)(C(=O)O)C(F)F (stereo not drawn),,inactive,
COc1ccc(C(=O)c2c(C)n(CCN3CCOCC3)c3cc(I)ccc23)cc1,,,-39.9%
N#Cc1ccc(NC(=O)Nc2ccccc2Br)c2n[nH]nc12,inactive,,
c1ccc2[nH]ccc2c1,inactive,,
CC(C)c1onc(-c2c(Cl)cccc2Cl)c1COc1ccc(/C=C/c2cccc(C(=O)O)c2)c(Cl)c1,inactive,,
COc1ccc(-c2c(-c3ccc(O)cc3O)n[nH]c2C)cc1,,,-14.1%
CCN(CC)C(=O)c1ccc(C2=CC3(CCNCC3)Oc3cccc(O)c32)cc1,,,3.35%
N#CCNC(=O)c1ccc(-c2ccnc(Nc3ccc(N4CCOCC4)cc3)n2)cc1,,31.6 µM (active),
C#CC(C)(CC)OC(=O)c1ccccc1C(=O)O (stereo not drawn),inactive,,
CC(=O)N[C@@H](CCC(N)=O)C(=O)O,inactive,,
CCCCOCCOc1nc(-c2ccc(C(=O)O)c(F)c2)sc1C,,,-1.28%
CCCS(=O)(=O)Nc1ccc(F)c(C(=O)c2c[nH]c3ncc(-c4ccc(Cl)cc4)cc23)c1F,,inactive,
Cc1cc(Nc2nc(N[C@@H](C)c3ncc(F)cn3)ncc2Cl)n[nH]1,,,-17.9%
CC(Cc1ccc(O)cc1)NCC(O)c1cc(O)cc(O)c1 (stereo not drawn),inactive,,
O=C(N[C@H]1CN2CCC1CC2)c1ccc(Cl)cc1,inactive,,
Cc1n[nH]c(C)c1Cc1sc2c(c1C(=O)N1C[C@H](O)CO1)c(=O)n(C)c(=O)n2CC(C)C,,,-7.21%
O=C(Nc1ccncc1)C(=O)c1cn(Cc2ccc(Cl)cc2)c2ccccc12,,,-31.9%
CCCN1CCO[C@@H]2c3cc(O)ccc3OC[C@H]21,,,-28.9%
CCOP(=O)(OCC)C(C)NC(=O)N(CCCl)N=O (stereo not drawn),,inactive,
